Screening results (PubChem)
GluA2 TARP mod = modulates AMPAR-stargazin complexes. HEK293 GluA2+stargazin, membrane potential dye (FDSS), glutamate EC50; hits were called plate by plate, in both directions. calls only at 30 µM. 3.5% of 40,000 active;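 active = any of four per-well response measures lying three or more SD from its plate-wide compound average, in either direction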
GIRK2 activator = Activates human GIRK2-containing potassium channels | activation (% efficacy), % for hits at 37.5 µM | HEK293 GIRK2/NPY4 cells, thallium flux fluorescence | 34,000 tested, under 10 active;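 active = primary screen hit, no activity in plain HEK293 cells, and in GIRK2-only cells above 5% efficacy rising with concentration; inactive = the rest, including fluorescent compounds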;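 note: efficacy is normalized control-subtracted fluorescence 15 s after thallium addition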
Active calls of the source: *; i = inactive; x = no result shown; + = active, no number. Shown is part of a subset that was picked to be rich in hits.

SMILES	GluA2 TARP mod	GIRK2 activator
COc1cc(/C=C2/SC(=S)N(c3ccc(C)c(C)c3)C2=O)ccc1O	i	x
COc1ccc(S(=O)(=O)NCc2nnnn2-c2ccc(F)c(F)c2)cc1	i	x
COCCNC(=O)Cn1nc2c(c1NC(=O)C1(c3ccc(Cl)cc3)CCCC1)CSC2	+	i
CCc1nc2sc(C(c3ccc(Cl)cc3)N3CCCC3)c(O)n2n1 (centres undefined)	i	i
COc1ccc(CNC(=O)/C(C#N)=C/N2CCN(Cc3ccc4c(c3)OCO4)CC2)cc1	+	i
CCc1ccc(S(=O)(=O)Nc2ccc3c(c2)N(C(=O)C2CC2)CC3)s1	+	i
COc1ccc(S(=O)(=O)N2CCN(c3ccc(-c4ccncc4)nn3)CC2)c(OC)c1	+	i
CCC/C(O)=C(\C#N)c1nc2ccccc2[nH]1	+	i
O=C(c1ccc2c(c1)OCO2)N1CCN(c2ccc(-c3ccncc3)nn2)CC1	i	i
CCC(CC)C(=O)N1CCN(c2ncnc3c2nnn3-c2ccc(Cl)cc2)CC1	i	x
CC(C)C(=O)Nc1ccc(SCC(=O)NCc2ccc3c(c2)OCO3)nn1	i	i
Cc1cc(NC(=O)c2ccc(S(=O)(=O)N(CC(C)C)CC(C)C)cc2)n(C)n1	x	i
Cn1c(=O)c2ccc(C(=O)NC3CCCCC3)cc2n2c(SCC(N)=O)nnc12	+	i
O=S(=O)(c1ccc(Oc2ccccc2Cl)cc1)N1CCCCC1	i	x
Cc1ccc(NS(=O)(=O)c2ccccc2)c(C(=O)c2ccccc2)c1	+	x
O=C(Cn1nc(-c2ccco2)c2sc(N3CCOCC3)nc2c1=O)Nc1ccc(F)c(Cl)c1	i	i
Cn1c(=O)c2cc(C(=O)NCCCCO)sc2n(C)c1=O	+	i
N#C/C(=C\c1ccnc2ccccc12)c1nc(-c2ccc(F)cc2)cs1	i	i
O=C(Cc1csc(NC(=O)C2CCC(=O)N2)n1)Nc1ccc2c(c1)OCO2 (centres undefined)	i	i
Cc1cc(C)n(-c2ccc(N3CCN(C(=O)COc4ncccn4)CC3)nn2)n1	x	i
O=C(CCc1csc(NS(=O)(=O)c2ccc(F)cc2)n1)Nc1ccc(Cl)cc1	+	i
CCn1c(=NC(=O)c2ccno2)sc2cc(OC)ccc21	i	i
Cc1ccc(S(=O)(=O)Nc2nc(CCC(=O)Nc3cccc(Cl)c3)cs2)cc1	+	i
CCOc1ccc(S(=O)(=O)N2CCN(c3ccc4nncn4n3)CC2)c(OCC)c1	i	i
CCc1ccc(S(=O)(=O)NCCCn2nc(-c3ccccc3)ccc2=O)s1	i	i
SMILES	GluA2 TARP mod	GIRK2 activator
CC1=NN(c2ccccc2)C(=O)C1C(=O)c1ccc(S(=O)(=O)N2CCCCC2)cc1 (centres undefined)	i	i
CCOC(=O)N1CCN(S(=O)(=O)c2ccc(OCC)cc2OCC)CC1	i	i
COc1ccc(-c2csc(CN3CCN(C(=O)c4ccc(Br)o4)CC3)n2)cc1	i	x
C=CC(C)n1c(=O)c2c(nc3n2CCN3c2ccc(Oc3ccccc3)cc2)n(C)c1=O (centres undefined)	i	x
COc1ccccc1NC(=O)CSc1nc(-c2ccccc2)[nH]c1S(=O)(=O)c1ccccc1	+	i
Cc1c(Cl)cccc1S(=O)(=O)NCC(O)c1ccc(C(F)(F)F)cc1 (centres undefined)	+	i
Cc1cc(C)c(C)c(Cn2c(CCCO)nc3ccccc32)c1C	+	i
COc1ccc(CCNC(=O)CN2CCN(c3ncnc4c3nnn4C)CC2)cc1OC	i	i
Cn1c(=O)c2c(nc(N3CCOCC3)n2CCSc2nc3ccccc3s2)n(C)c1=O	i	x
CCOc1ccc(NC(=O)C(=O)NCC(c2cccc3ccccc23)N(C)C)cc1 (centres undefined)	x	i
Cc1cc(N2CCN(C)CC2)nc(SCC2COc3ccccc3O2)n1 (centres undefined)	+	x
O=C(COc1ccc(Cl)cc1Cl)Nc1ccc2c(c1)N(C(=O)C1CCCO1)CC2 (centres undefined)	i	i
CC(O)CNC(=O)c1cc2c(=O)n(C)c(=O)n(C)c2s1 (centres undefined)	i	i
CC(=O)N1CC(C(=O)NCc2cccs2)C1	i	i
CC1(C)CC(=O)C2=C(C1)NC1=C(C(=O)c3ccccc31)C2c1cccnc1 (centres undefined)	i	x
Cc1c(NS(=O)(=O)c2cccc(S(C)(=O)=O)c2)c(=O)n(-c2ccccc2)n1C	x	i
Cc1nc(-n2cccc2)sc1C(=O)NC1CCN(C(=O)OC(C)(C)C)CC1	i	i
Cc1cc(N(C)C)nc(NCCNC(=O)c2ccc(F)cc2Cl)n1	x	i
CCC(=O)N1CCN(c2ncnc3c2nnn3-c2cccc(OC)c2)CC1	i	x
COc1ccc(Cl)cc1NC(=O)Cn1ncn2nc3c(c2c1=O)CCCC3	+	i
Cn1c(=O)c2cc(C(=O)NCCc3ccc(S(N)(=O)=O)cc3)sc2n(C)c1=O	+	i
Cc1ccc(OCC(=O)N2CCN(c3ccc4nncn4n3)CC2)cc1C	i	i
